The source made the active and inactive calls.
Columns and labels:
[1] = E. coli DRC41 culture turbidity changes, primary screen, E. coli filamentation inducer project, strain DRC41, OD650, 48 h (AID 1152);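 note: E. coli MC1000 strain DRC41 lacking acrAB efflux pump and sulA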; settings: E. coli DRC41 (acrAB sulA), higher = more signal, called active from +8 up or from −8 down
[2] = small-molecule binders of probe aLefty1, primary screen, biochemical, small-molecule microarray, 635/667 nm fluorescence (AID 1153); settings: higher = more signal;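 note: score merges spot fluorescence with signal-to-noise ratio from the scanned slide images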
[3] = PSAC antagonists in infected red cells, primary screen, cell-based, P. falciparum Indochina, OD700, 1 h (AID 1154); settings: P. falciparum Indochina infected RBC osmotic lysis, higher = more signal, called active from +8 up or from −8 down
[4] = PSAC antagonists in infected red cells, primary screen, cell-based, P. falciparum Indochina, OD700, 2 h (AID 1155);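 note: lysis reports solute entry through the parasite surface anion channel PSAC; channel blockers reduce lysis of infected cells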; settings: P. falciparum Indochina infected erythrocytes, osmotic lysis OD700; higher = more signal, called active from +8 up or from −8 down
[5] = osmotic lysis modulators in infected erythrocytes, primary screen, PSAC antagonist project, cell-based, P. falciparum Indochina, OD700, 3 h (AID 1156); settings: higher = more signal, called active from +8 up or from −8 down
[6] = PSAC antagonists in infected red cells, primary screen, cell-based, P. falciparum Indochina, OD700, 18 h (AID 1157); settings: P. falciparum Indochina infected erythrocytes, osmotic lysis OD700, 18 h; higher = more signal, called active from +8 up or from −8 down
[7] = modulators of S6 phosphorylation in cells, primary screen, cell-based, A549, cytoblot, luminescence, serum-stimulated (AID 1158); settings: A549 phospho-S6 cytoblot, 5 h, higher = more signal;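 note: serum-stimulated A549 lung adenocarcinoma cells; signal is phosphorylated S6 detected by cytoblot immunostaining with HRP secondary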
[8] = biological target: NADPH oxidase 2 (Homo sapiens) (UniProt P04839); experiment: NOX2-dependent H2O2 signal modulators, primary screen, NOX inhibitor project, cell-based, HEK293-NOX2, PMA-stimulated, Amplex Red fluorescence (AID 1159); settings: 45 min, higher = more signal, called active from +8 up or from −8 down; note: test concentration not given here
[9] = biological target: NADPH oxidase 4 (Homo sapiens) (UniProt Q9NPH5); experiment: NOX4-dependent H2O2 signal modulators, primary screen, NOX inhibitor project, cell-based, HEK293-NOX4, tetracycline-induced, Amplex Red fluorescence (AID 1160); settings: 45 min, higher = more signal, called active from +8 up or from −8 down
[10] = biological target: NADPH oxidase 5 (Homo sapiens) (UniProt Q96PH1); experiment: NOX5-dependent H2O2 signal modulators, primary screen, NOX inhibitor project, cell-based, HEK293-NOX5, Amplex Red fluorescence (AID 1161); settings: HEK293-NOX5, ionomycin, 45 min, higher = more signal
Chain of NADPH oxidase 5 (Homo sapiens) (Q96PH1 whole entry, looked up): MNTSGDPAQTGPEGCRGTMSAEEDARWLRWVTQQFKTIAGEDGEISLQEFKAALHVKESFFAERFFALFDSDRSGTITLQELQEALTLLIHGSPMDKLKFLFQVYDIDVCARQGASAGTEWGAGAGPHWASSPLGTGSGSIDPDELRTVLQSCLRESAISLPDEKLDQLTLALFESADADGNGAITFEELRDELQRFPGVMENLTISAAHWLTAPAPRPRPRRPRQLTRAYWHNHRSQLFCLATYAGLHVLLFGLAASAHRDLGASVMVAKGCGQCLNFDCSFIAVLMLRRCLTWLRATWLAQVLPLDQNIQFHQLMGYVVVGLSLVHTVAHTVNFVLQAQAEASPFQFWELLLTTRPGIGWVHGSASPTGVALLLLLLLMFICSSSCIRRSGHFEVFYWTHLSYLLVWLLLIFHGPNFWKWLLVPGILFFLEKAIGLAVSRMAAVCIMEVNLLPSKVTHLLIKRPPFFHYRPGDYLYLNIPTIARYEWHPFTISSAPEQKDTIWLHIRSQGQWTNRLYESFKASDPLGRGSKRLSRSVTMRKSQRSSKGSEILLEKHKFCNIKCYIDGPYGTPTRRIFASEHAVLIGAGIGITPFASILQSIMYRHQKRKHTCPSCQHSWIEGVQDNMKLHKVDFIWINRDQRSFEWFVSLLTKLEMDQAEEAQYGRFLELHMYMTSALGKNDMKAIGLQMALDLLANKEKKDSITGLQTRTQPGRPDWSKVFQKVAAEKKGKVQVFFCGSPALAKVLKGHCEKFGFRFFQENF

Chain of NADPH oxidase 2 (Homo sapiens) (P04839 whole entry, looked up): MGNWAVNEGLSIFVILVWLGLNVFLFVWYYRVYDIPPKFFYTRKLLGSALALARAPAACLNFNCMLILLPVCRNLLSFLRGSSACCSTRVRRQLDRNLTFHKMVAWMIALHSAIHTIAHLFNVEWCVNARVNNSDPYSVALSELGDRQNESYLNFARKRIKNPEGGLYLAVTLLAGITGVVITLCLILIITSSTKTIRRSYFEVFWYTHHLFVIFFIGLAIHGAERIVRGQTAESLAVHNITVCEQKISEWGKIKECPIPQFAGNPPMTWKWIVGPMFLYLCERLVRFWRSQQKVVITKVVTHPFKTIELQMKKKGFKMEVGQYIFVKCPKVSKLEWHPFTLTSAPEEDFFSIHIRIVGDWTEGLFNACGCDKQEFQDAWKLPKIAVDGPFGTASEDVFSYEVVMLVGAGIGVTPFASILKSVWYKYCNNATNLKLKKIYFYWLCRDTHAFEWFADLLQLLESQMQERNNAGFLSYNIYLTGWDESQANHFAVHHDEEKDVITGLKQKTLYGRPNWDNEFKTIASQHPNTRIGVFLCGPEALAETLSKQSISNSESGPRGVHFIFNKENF
Chain of NADPH oxidase 4 (Homo sapiens) (Q9NPH5 whole entry, looked up): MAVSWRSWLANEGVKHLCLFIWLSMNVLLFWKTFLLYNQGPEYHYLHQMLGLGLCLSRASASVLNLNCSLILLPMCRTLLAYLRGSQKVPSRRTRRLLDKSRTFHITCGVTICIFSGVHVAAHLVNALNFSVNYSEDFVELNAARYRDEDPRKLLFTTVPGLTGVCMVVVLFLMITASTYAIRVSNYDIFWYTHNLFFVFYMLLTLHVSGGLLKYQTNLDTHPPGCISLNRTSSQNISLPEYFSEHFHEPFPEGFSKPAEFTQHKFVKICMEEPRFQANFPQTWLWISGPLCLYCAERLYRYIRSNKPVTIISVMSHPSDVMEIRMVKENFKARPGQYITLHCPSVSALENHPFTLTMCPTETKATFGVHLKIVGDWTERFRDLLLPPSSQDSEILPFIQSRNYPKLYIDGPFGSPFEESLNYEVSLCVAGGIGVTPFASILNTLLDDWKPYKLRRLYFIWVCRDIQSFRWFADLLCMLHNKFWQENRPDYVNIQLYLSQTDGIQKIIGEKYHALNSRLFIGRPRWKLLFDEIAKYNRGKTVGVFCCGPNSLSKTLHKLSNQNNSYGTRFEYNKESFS

| SMILES | z-score [1] | composite z-score [2] | z-score [3] | z-score [4] | z-score [5] | z-score [6] | z-score [7] | z-score [8] | z-score [9] | z-score [10] |
| --- | --- | --- | --- | --- | --- | --- | --- | --- | --- | --- |
| CC1CC/C=C\[C@H]2OC34C=CCN(Cn5nnc6ccccc65)C(=O)[C@H]3N(CCCO)C(=O)[C@@H]4C2C(=O)O1 (stereo not given in full) | 1.29 (inactive) | 0.0445 | 0.935 (inactive) | 0.563 (inactive) | -0.264 (inactive) | 0.554 (inactive) | 0.114 | 0.923 (inactive) | -1.82 (inactive) | 1.4 |
| C=CCN1Cc2ccccc2C[C@]2(N=C(c3ccc(OCCCO)cc3)O[C@@H]2c2ccccc2)C1=O | 1.35 (inactive) | 0.32 | 24.3 (active) | 12.6 (active) | -0.0845 (inactive) | 1.93 (inactive) | 1.95 | -2.9 (inactive) | 0.272 (inactive) | -2.7 |
| O=C1OCC=C[C@H]2OC34C=CCN(c5ccc6ccccc6c5)C(=O)[C@H]3N(CCO)C(=O)[C@@H]4[C@@H]12 (stereo not given in full) | -0.773 (inactive) | 0.235 | 1.33 (inactive) | 0.796 (inactive) | 0.547 (inactive) | 0.552 (inactive) | -0.572 | 1.53 (inactive) | 1.05 (inactive) | 1.46 |
| COC(=O)[C@@]1(Cc2ccc(F)cc2)[C@H]2c3cc(C(=O)N4CCCC4)n(Cc4ccc(Cl)c(C(F)(F)F)c4)c3C[C@H]2CN1C(=O)c1ccccc1 | -1.31 (inactive) | 1.99 | 3.16 (inactive) | 0.895 (inactive) | 0.923 (inactive) | 1.21 (inactive) | -0.256 | 0.71 (inactive) | 0.705 (inactive) | 1.31 |
| COC(=O)[C@@]1(Cc2ccc(OC)cc2)[C@H]2c3cc(C(=O)N4CCCC4)n(CCc4ccccn4)c3C[C@H]2CN1C(=O)c1ccccc1 | -1.76 (inactive) | 0.496 | 1.15 (inactive) | 0.453 (inactive) | 0.924 (inactive) | 0.518 (inactive) | 0.958 | 0.48 (inactive) | -2.11 (inactive) | -3.82 |
| COc1ccccc1CN1C(=O)c2ccccc2[C@](Cc2ccccc2I)(C(=O)NC2CC2)[C@@H]1c1ccc(CO)cc1 | 0.203 (inactive) | -0.25 | 11.4 (active) | 1.35 (inactive) | 2.38 (inactive) | 0.99 (inactive) | -0.154 | -0.975 (inactive) | -0.89 (inactive) | -2.08 |
| COCCOC(=O)N1C(=O)[C@@]2(c3cc(C#CCC(C(=O)OC)C(=O)OC)ccc31)[C@H](c1ccccc1OCCO)N1[C@H](c3ccccc3)[C@H](c3ccccc3)OC(=O)[C@H]1[C@@H]2C(=O)Nc1nc2ccccc2s1 | 4.44 (inactive) | 0.437 | 11.7 (active) | 1.48 (inactive) | 0.444 (inactive) | -0.734 (inactive) | 3.72 | 1.18 (inactive) | 1.19 (inactive) | -0.494 |
| CC(C)[Si]1(C(C)C)O[C@@H](c2ccccc2)c2cc(-c3ccc(-c4ccc(Cl)c(Cl)c4)o3)nc(CCc3ccccc3)c21 | -0.792 (inactive) | -0.0428 | 3.36 (inactive) | 0.652 (inactive) | -0.443 (inactive) | -0.0811 (inactive) | -0.507 | 0.903 (inactive) | 0.928 (inactive) | 0.44 |
| COCCOC(=O)N1C(=O)[C@@]2(c3cc(C#CCCO)ccc31)[C@H](c1ccc(O)cc1)N1[C@H](c3ccccc3)[C@H](c3ccccc3)OC(=O)[C@H]1[C@@H]2C(=O)N1CCCCCCC1 | -0.275 (inactive) | 1.6 | 0.139 (inactive) | -0.178 (inactive) | -0.599 (inactive) | 0.0501 (inactive) | -0.451 | 1.17 (inactive) | 0.131 (inactive) | 1.38 |
| C=CC[C@]1(C(=O)NCCN2CCOCC2)N=C(c2ccc(OCCCO)cc2)O[C@H]1c1ccccc1N=[N+]=[N-] | 1.39 (inactive) | 0.14 | 30.7 (active) | 28.6 (active) | 2.5 (inactive) | 5.98 (inactive) | -0.106 | -0.798 (inactive) | 1.5 (inactive) | 0.108 |
| CC(C)C(CO)N1C(=O)[C@@H]2[C@H]3C(=O)OCC=C[C@H]3OC23C=CCN(c2ccc4ccccc4c2)C(=O)[C@@H]13 (stereo not given in full) | -0.165 (inactive) | -0.147 | 0.244 (inactive) | 0.884 (inactive) | 0.686 (inactive) | 0.6 (inactive) | -0.575 | 0.902 (inactive) | 0.357 (inactive) | 1.74 |
| CC(C)(C)OC(=O)CC[C@@]1(C(=O)NCC(O)CO)N=C(c2ccc(OCCCO)cc2)O[C@@H]1c1ccccc1 (stereo not given in full) | -0.0744 (inactive) | 0.0004 | 20.4 (active) | 2.42 (inactive) | 0.384 (inactive) | 0.519 (inactive) | 0.0391 | 0.0533 (inactive) | 0.626 (inactive) | 1.45 |
| Cc1ccc([C@H]2C(C(=O)O)=C[C@@H](C(C)C)N2S(=O)(=O)c2ccc(C)cc2)cc1 | -1.01 (inactive) | 0.121 | 0.297 (inactive) | 0.711 (inactive) | -0.539 (inactive) | 0.734 (inactive) | -0.365 | 0.79 (inactive) | -1.06 (inactive) | -0.32 |
| CC(C)N1C(=O)c2ccccc2[C@](C)(C(=O)NC2CC2)[C@@H]1c1ccc(CO)cc1 | 0.897 (inactive) | 0.0451 | 0.838 (inactive) | 0.122 (inactive) | -0.173 (inactive) | 0.475 (inactive) | -0.0085 | -0.987 (inactive) | -0.354 (inactive) | -0.547 |
| CC(C)(C)OC(=O)CC[C@@]1(C(=O)N2CCOCC2)N=C(c2ccc(OCCCO)cc2)O[C@@H]1c1ccccc1N=[N+]=[N-] | 1.96 (inactive) | 0.394 | 30.9 (active) | 28.1 (active) | 1.09 (inactive) | 7.36 (inactive) | -0.242 | -3.49 (inactive) | 0.71 (inactive) | -2.04 |
| COc1ccc([Si](C)(C)[C@H]2[C@H](CC(=O)N3CCC[C@H]3CO)O[C@@]3(C(=O)N(c4ccccc4)c4ccccc43)[C@@H]2C)cc1 | 3.01 (inactive) | 0.228 | 1.84 (inactive) | -0.132 (inactive) | -0.0926 (inactive) | -0.284 (inactive) | 1.48 | 1.44 (inactive) | 1.46 (inactive) | 1.96 |
| C[N+](C)(C)CCCC[C@@H]1NC(=O)[C@H]2C[C@@H](C(=O)O)[C@@H](c3cccc(OCCO)c3)N2C1=O | -0.0215 (inactive) | 1.69 | 1.15 (inactive) | 0.729 (inactive) | -1.43 (inactive) | 0.252 (inactive) | 0.743 | 0.114 (inactive) | 0.0916 (inactive) | 0.986 |
| CN1C(=O)C2C=CC(C(O)C(c3ccccc3)c3ccccc3)N(Nc3ccccc3)C2C1=O (stereo not given) | -2.34 (inactive) | 0.516 | 1.63 (inactive) | 2.15 (inactive) | 0.742 (inactive) | 1.12 (inactive) | -0.946 | -1.39 (inactive) | -4.91 (inactive) | -2.44 |
| NC(=O)NCC#Cc1ccc2c(c1)[C@]1(C(=O)N2)[C@H](C(=O)NC[C@H](O)c2ccccc2)[C@H]2C(=O)O[C@H](c3ccccc3)[C@H](c3ccccc3)N2[C@@H]1c1ccccc1OCCO | 2.23 (inactive) | 0.157 | 1.15 (inactive) | -0.658 (inactive) | 0.0336 (inactive) | -2.16 (inactive) | 1.5 | 0.121 (inactive) | -1.95 (inactive) | -1.81 |
| [N-]=[N+]=Nc1ccccc1[C@@H]1OC(c2ccc(OCCCO)cc2)=N[C@]1(CCS(=O)(=O)c1ccccc1)C(=O)N1CCCCC1 | -0.112 (inactive) | 1.12 | 30.2 (active) | 25 (active) | 1.7 (inactive) | 3.94 (inactive) | -0.174 | -1.33 (inactive) | 1.85 (inactive) | 1.52 |
| CCCC[C@H]1OB(O)C[C@H]2C1=C(COc1ccccc1)C[C@H]1C(=O)N(Cc3ccccc3)C(=O)[C@H]12 | -0.288 (inactive) | 0.179 | 6.03 (inactive) | 1.38 (inactive) | 0.0146 (inactive) | 0.475 (inactive) | -0.056 | -0.0336 (inactive) | 0.143 (inactive) | 0.245 |
| O=C1OCC=C[C@H]2OC34C=CCN(c5ccc(Cl)cc5)C(=O)[C@H]3N(CCCO)C(=O)[C@@H]4[C@@H]12 (stereo not given in full) | 0.657 (inactive) | -0.128 | 0.204 (inactive) | -0.531 (inactive) | -0.172 (inactive) | -1.41 (inactive) | 0.808 | 0.846 (inactive) | -0.895 (inactive) | 2.6 |
| C=C(C(=O)CC[C@@H](OC(C)=O)c1ccc(OCCO)cc1)C(C)C | 0.0045 (inactive) | -0.142 | 3.04 (inactive) | 0.584 (inactive) | 0.652 (inactive) | 0.332 (inactive) | -0.579 | -1.37 (inactive) | -1.21 (inactive) | -1.77 |
| O=c1cccc(-c2cccc3ccccc23)o1 | 0.109 (inactive) | 0.106 | 6.68 (inactive) | 1.37 (inactive) | -0.276 (inactive) | 0.832 (inactive) | -0.312 | -0.112 (inactive) | -2.39 (inactive) | -0.0533 |
| C=CCNC(=O)[C@@H]1[C@H]2C(=O)O[C@H](c3ccccc3)[C@H](c3ccccc3)N2[C@H](c2ccccc2OCCO)[C@@]12C(=O)N(C(=O)OCCOC)c1ccc(C#CCC(C(=O)OC)C(=O)OC)cc12 | 0.0535 (inactive) | 1.51 | 1.78 (inactive) | 0.931 (inactive) | 0.222 (inactive) | 0.506 (inactive) | 0.273 | 0.793 (inactive) | 0.966 (inactive) | 1.07 |
